An excerpt weighted towards active compounds, which were near 2.5% of everything screened.
D2 antagonist – antagonists of human D2 dopamine receptor. P14416. HEK293 TREx D2 cells, calcium flux, dopamine EC80. inhibition, % at 10 µM. actives 2% (n = 340,000). AID 485344; in the data active = inhibition above about 30%; inactive = below that, where a call was filed; also: 0% is about no effect
Target sequence (P14416 whole entry, looked up): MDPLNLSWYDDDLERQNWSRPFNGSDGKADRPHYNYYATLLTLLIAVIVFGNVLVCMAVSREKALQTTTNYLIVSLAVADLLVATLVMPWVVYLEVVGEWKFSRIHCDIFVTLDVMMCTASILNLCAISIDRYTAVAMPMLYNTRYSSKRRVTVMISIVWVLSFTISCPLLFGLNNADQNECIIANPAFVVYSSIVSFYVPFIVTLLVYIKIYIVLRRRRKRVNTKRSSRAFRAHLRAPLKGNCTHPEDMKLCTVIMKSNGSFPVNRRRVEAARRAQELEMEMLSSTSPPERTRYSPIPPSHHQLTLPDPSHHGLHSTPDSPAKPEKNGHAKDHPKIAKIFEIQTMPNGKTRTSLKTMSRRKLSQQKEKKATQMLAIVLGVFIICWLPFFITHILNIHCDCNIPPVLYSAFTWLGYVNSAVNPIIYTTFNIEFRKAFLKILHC
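Inhibition of EC80 dopamine-driven calcium flux, recorded kinetically, defines activity here; cells are a tetracycline-induced HEK293 T-REx line expressing force-coupled D2.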
Anesthetic bind – binds horse apoferritin like a general anesthetic | apoferritin/1-aminoanthracene competitive binding, fluorescence | Potency, µM (top dose mostly 77.5 µM), without a hit: at the highest dose activity change, negative = displacement, usual class: inhibitors | actives 0.074% (n = 350,000) | AID 485281; active = well fitted inhibition curve with a large enough effect; inconclusive = small, poorly fitted or top-dose-only effect; inactive = no such curve, though single readings can be large or run the other way; also: potency is read from the fitted curve at half-maximal effect; % is scaled to controls: 0 for no effect and ±100 for the full control effect; nearly all actives have a fitted effect of over 20% in size
Target sequence (P02791 2-175 limits assumed): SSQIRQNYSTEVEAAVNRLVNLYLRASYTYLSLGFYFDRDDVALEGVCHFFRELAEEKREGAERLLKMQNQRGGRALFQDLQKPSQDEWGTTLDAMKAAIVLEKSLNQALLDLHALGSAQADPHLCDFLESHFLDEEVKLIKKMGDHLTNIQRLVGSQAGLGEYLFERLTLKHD
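In PBS, apoferritin at 10 uM is loaded with 1-AMA from a 50% saturated solution. After 10 min of compound exposure at ambient temperature, reduced 535 nm fluorescence indicates probe displacement.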
D2 ag-1 – agonists of human D2 dopamine receptor (beta-arrestin). DiscoveRx PathHunter D2 beta-arrestin, luminescence, 90 min; 100% = 57 uM dopamine signal. actives 0.084% (n = 360,000). P14416. AID 624465. activation, % (test concentration not listed); in the data active = activation above about 40%; inconclusive = between about 15% and that limit
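DiscoveRx PathHunter D2 beta-arrestin cells (2,100/well) attached overnight, then compound-stimulated 90 min at 37 C in HBSS/10 mM HEPES/0.1% Tween-20 buffer; beta-galactosidase complementation read by luminescence after 1 h at ambient temperature. Dopamine 57 uM final (EC100) as control.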
D2 PAM-1 – D2 dopamine receptor (human) potentiation. actives 0.34% (n = 340,000). AID 485347. potentiation, % at 10 µM. P14416. HEK293 T-REx D2, calcium flux, EC20 dopamine potentiation;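 active = potentiation over 3 SD above the plate norm, cut at about 30% in these data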; also: 0% is about no effect
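Calcium flux readout, no-wash dye, 1 read/s. Inducible HEK293 Trex D2 line, overnight 30 C. Compound alone 180 s (agonist flags), then EC20 dopamine, another 180 s to score potentiation.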
D2 PAM-2 – human D2 receptor positive allosteric modulation. DiscoveRx D2 beta-arrestin cells, luminescence, 90 min; 100% = 57 uM dopamine signal. actives 0.23% (n = 360,000). potentiation, % (test concentration not listed). P14416; in the data active = potentiation above about 50%; inconclusive = mostly about 30% to 49%
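PathHunter D2 cells, attached overnight at 37 deg C, received compound in DMSO plus dopamine at EC20 (50 nM final) for 90 min at 37 deg C. Beta-arrestin recruitment was read as luminescence after 1 h with detection reagent at ambient temperature.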
D2 ag-2 – activates the human D2 dopamine receptor | activation, % at 2 µM | AID 485358 | P14416 | HEK293 T-REx D2 cells, calcium flux agonist mode | actives 0.53% (n = 340,000);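 active = activation over 3 SD above normal in the single-dose calcium agonist read, cut at about 30% in these data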; also: 0% is about no effect
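Agonism scored from kinetic calcium signal (1 read/sec, 180 s) following compound pin transfer, after a 10 s baseline. Cells: HEK293 Trex line expressing inducible D2 receptor coupled to calcium, dye-loaded after overnight culture at 30 C.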
* hit, by the source's call; ? = inconclusive; . = no result shown.

SMILES	D2 antagonist	Anesthetic bind	D2 ag-1	D2 PAM-1	D2 PAM-2	D2 ag-2
O=C(Nc1cc(F)ccc1F)c1cccc(-n2cnnn2)c1	4	.	-5	-1	4	0
O=C1N/C(=C/c2cccn2-c2ccccc2)C(=O)N1Cc1ccc(F)cc1	14	-12%	-2	0	-8	-1
O=C(Nc1ccc(S(=O)(=O)Nc2ncccn2)cc1)c1cccnc1	42*	7%	1	6	1	0
CCC(=O)N1CCc2cc(Br)cc(S(=O)(=O)CCC(=O)NCc3ccco3)c21	-5	-3%	-1	4	15	0
O=C(CCCn1cnc([N+](=O)[O-])n1)Nc1cccc(O)c1	35*	-3%	1	6	4	2
CCOC(=O)C1CCN(CC(=O)Nc2c(C(=O)OC)[nH]c3ccccc23)CC1	49*	-21%	.	-8	.	35*
CCCn1c2ccccc2c2cnn(CC(=O)NC3CCC(C)CC3)c(=O)c21 (configuration not stated)	0	-5%	-3	-1	-11	0
O=C(NCCc1ccccc1)C1CCCN(c2ncnc3c2nc2n3CCCCC2)C1 (configuration not stated)	6	-9%	0	-11	1	0
COc1ccc(OC)c(CN2CCN(Cc3cc(=O)oc4cc(O)ccc34)CC2)c1	34*	437%	0	-26	-17	1
CC(C)CNC(=O)NC(=O)COc1ncnc2sccc12	37*	-8%	-2	6	1	0
Cc1ccc(NC(=O)/C(C#N)=C(\N)C(Cl)(Cl)Cl)nc1	33*	-11%	0	19	1	0
COc1ccc(CCC(=O)Nc2cccc(S(=O)(=O)N3CCOCC3)c2)cc1OC	-9	.	2	-9	-2	-1
O=C1c2ccccc2C(=O)N1CCCc1nc(-c2ccccn2)no1	36*	-2%	-3	14	-3	0
CS(=O)(=O)N1CCN(c2ccc(NC(=S)NC(=O)c3ccccc3[N+](=O)[O-])cc2)CC1	33*	-5%	3	-14	-13	0
CCCSc1nc2c(cnn2-c2ccc(C)cc2)c(=O)[nH]1	.	-9%	3	.	-8	.
Cc1ccc(N2C(=NC(=O)c3ccccc3)SC3CS(=O)(=O)CC32)cc1 (configuration not stated)	-4	-9%	8	7	-2	0
COc1cccc(NC(=O)Cn2nc(-c3ccncc3)ccc2=O)c1	.	-8%	.	-10	.	0
CC(C)N1CCN(Cc2cccs2)CC1CCO (configuration not stated)	.	-3%	0	.	-2	.
CC(=O)NC(=S)Nc1ccccc1C(=O)Nc1ccccc1	47*	1%	-5	6	-19	2
CCS(=O)(=O)NC(C)C(c1cccs1)N1CCN(c2ccc(F)cc2)CC1 (configuration not stated)	40*	-20%	-1	-4	-2	2
CCOCCCNCc1ccc(OCCC(C)C)c(OC)c1	35*	?	-6	-9	-8	-1
NS(=O)(=O)c1cccnc1Nc1ccc(Cl)c(Cl)c1	6	8.9µM*	1	3	3	-1
COc1ccc(-n2nc(C(=O)NCC(=O)NCCCN3CCCCCC3)c3ccccc3c2=O)cc1Cl	1	-23%	3	8	-9	3
Nc1ccccc1NC1=CC(=O)CC(c2ccco2)C1 (configuration not stated)	31*	3%	-1	-3	-2	1
CN1c2ccccc2C(C)(C)[C@]12C=Cc1cc(O)ccc1O2	-1	?	-2	-28	19	0
SMILES	D2 antagonist	Anesthetic bind	D2 ag-1	D2 PAM-1	D2 PAM-2	D2 ag-2
O=C1NC(NS(=O)(=O)c2ccccc2)(C(F)(F)F)C(=O)N1c1ccc(F)cc1 (configuration not stated)	33*	0%	-5	5	-3	-1
Nc1ccc(S(=O)(=O)NC2(C(F)(F)F)NC(=O)N(c3ccccc3Cl)C2=O)cc1 (configuration not stated)	0	5%	-2	7	13	1
CCOc1ccc(C(=O)NCC(c2cccs2)N(C)C)cc1OCC (configuration not stated)	51*	-7%	-2	-28	-26	-1
O=c1c2ccccc2nc(SCc2cc(F)cc3c2OCOC3)n1Cc1ccco1	3	-3%	0	-5	-4	0
COc1ccc2occ(C(=O)c3cccs3)c2c1	1	25µM*	0	-8	-13	0
CC(C)(C)NC(=O)CN(Cc1ccc2c(c1)OCO2)C(=O)CCC(=O)Nc1nccs1	11	-3%	-3	14	-2	0
CC(C)(CC(=O)O)Cc1nc(-c2ccc(Cl)cc2)no1	44*	-8%	-3	-4	-6	-2
CC(=O)Nc1ccc(NC(=O)CSc2ccc3nnc(CCNC(=O)c4ccccc4)n3n2)cc1	-3	-4%	-2	-4	-6	1
Cc1ccc(C(=O)NC(=S)Nc2ccc(Oc3ccc(Cl)cc3)cc2)cc1	0	-23%	-3	37*	-4	0
CCSc1nnc2c(Cl)cc(Cl)cn12	-3	-7%	2	1	-3	0
CCN(CC)S(=O)(=O)c1ccc(NC(=O)Cn2c(=O)sc3ccccc32)cc1	43*	-19%	-1	3	-12	1
Cn1c(=O)c(NC2CCCCC2)c2c3c(cccc31)C(=O)c1ccccc1-2	60*	-2%	4	-10	-1	110*
C=CCc1ccc(OCCCCN2CCC(C)CC2)c(OC)c1	-12	2%	-1	-24	-7	0
O=C(Cc1cn2ccsc2n1)OCc1ccccc1	32*	-17%	3	-3	-5	0
Cc1cccc(OCCNC(=O)c2ccc(Cl)c(S(=O)(=O)NCc3cccnc3)c2)c1	9	.	2	-4	-2	-3
CC1CN(S(=O)(=O)c2csc(C(=O)Nc3ccccc3)c2)CC(C)O1 (configuration not stated)	2	-23%	-5	-9	-6	0
CCCCn1c(NCCC)nc2c1c(=O)[nH]c(=O)n2C	2	-6%	0	40*	2	-1
CC(Cc1ccccc1)NC(=O)c1cc2ccccc2o1 (configuration not stated)	7	-13%	-3	1	-14	-1
O=C(CCN1CCN(S(=O)(=O)c2ccc(F)cc2)CC1)Nc1ccccc1F	-18	-7%	-1	7	-9	0

Assay outcomes (PubChem BioAssay)
